{
  "source": "the OligoGym collection",
  "data": [
    {"molecular_target": "GIP", "experiment": "pooled miR-30 sensor sort-seq; sequence = guide strand", "details": "shRNA", "values": [
      {"sequence": "TTTGTCTGATCCAGCAAGCAGG", "sensor-assay potency score (higher = more potent)": -1.07},
      {"sequence": "AATACTGTAGTCACTGATGAAA", "sensor-assay potency score (higher = more potent)": -1.63},
      {"sequence": "TTGTTGGTGAATCTTGTCCATG", "sensor-assay potency score (higher = more potent)": -1.48},
      {"sequence": "AAAGTCTTGTTGGTGAATCTTG", "sensor-assay potency score (higher = more potent)": -0.684},
      {"sequence": "TAGCATGAGATCCAACAGGCAG", "sensor-assay potency score (higher = more potent)": -0.668}
    ]},
    {"molecular_target": "GJB7", "experiment": "pooled miR-30 sensor sort-seq; sequence = guide strand", "details": "shRNA", "values": [
      {"sequence": "TATACTAGTAAATTATAGGCGA", "sensor-assay potency score (higher = more potent)": -0.424},
      {"sequence": "TTTGTCTTCCAACTCAGCTTAG", "sensor-assay potency score (higher = more potent)": -1.04},
      {"sequence": "TCTGACTCTAGAGTGACCCTTT", "sensor-assay potency score (higher = more potent)": 0.802},
      {"sequence": "TAGTACACATTTTACTATCTGT", "sensor-assay potency score (higher = more potent)": -0.554},
      {"sequence": "TTACAGTATAGTACATAGTGAA", "sensor-assay potency score (higher = more potent)": -0.477},
      {"sequence": "TACAGTATAGTACATAGTGAAT", "sensor-assay potency score (higher = more potent)": -1.64},
      {"sequence": "TTGTGTGTCACAGAGTAGCTTT", "sensor-assay potency score (higher = more potent)": -0.222},
      {"sequence": "TTCAACACAATACACAAGCATG", "sensor-assay potency score (higher = more potent)": -0.84},
      {"sequence": "TATTCTAAAACAACTAATGTTA", "sensor-assay potency score (higher = more potent)": -0.542},
      {"sequence": "TATTTTTGGAGACAGCACTTAA", "sensor-assay potency score (higher = more potent)": -0.911},
      {"sequence": "TAGAGTTTCTTTCTGTGCCTTT", "sensor-assay potency score (higher = more potent)": 0.0219}
    ]},
    {"molecular_target": "GKN1", "experiment": "pooled miR-30 sensor sort-seq; sequence = guide strand", "details": "shRNA", "values": [
      {"sequence": "ATCCATAGTACACTGGTCGTGT", "sensor-assay potency score (higher = more potent)": 0.399},
      {"sequence": "TGGTCGTGTAGCACGTTCCTGA", "sensor-assay potency score (higher = more potent)": -0.625},
      {"sequence": "TTTTCTGCACAGCATATTCAGA", "sensor-assay potency score (higher = more potent)": -0.973},
      {"sequence": "TTTGTGCACAATGCATGTCTTC", "sensor-assay potency score (higher = more potent)": -0.893},
      {"sequence": "TGATATTATAGTTAGCTAGGGC", "sensor-assay potency score (higher = more potent)": -0.211},
      {"sequence": "TTGTGAACTTCATCTTGTCTTC", "sensor-assay potency score (higher = more potent)": -0.21},
      {"sequence": "TTGTTGTCATCATTGACGTTGA", "sensor-assay potency score (higher = more potent)": -0.288},
      {"sequence": "TTCATTGTTGACACTCACTGAC", "sensor-assay potency score (higher = more potent)": 0.268},
      {"sequence": "ATTGTTGACACTCACTGACTGC", "sensor-assay potency score (higher = more potent)": -0.392},
      {"sequence": "TTCTTTTGAAAGAGTCTGGTTG", "sensor-assay potency score (higher = more potent)": 0.101},
      {"sequence": "TACACTGGTCGTGTAGCACGTT", "sensor-assay potency score (higher = more potent)": -0.157}
    ]},
    {"molecular_target": "GKN2", "experiment": "pooled miR-30 sensor sort-seq; sequence = guide strand", "details": "shRNA", "values": [
      {"sequence": "TGACTTTTGAGTGTAAACCAAG", "sensor-assay potency score (higher = more potent)": -1.39},
      {"sequence": "TTAATTTGACTTTTGAGTGTAA", "sensor-assay potency score (higher = more potent)": 0.33},
      {"sequence": "TTATAGTCAAAAATTGTGGTAG", "sensor-assay potency score (higher = more potent)": 0.587},
      {"sequence": "TAGAAGAGCATGATCCTGCATG", "sensor-assay potency score (higher = more potent)": -0.328},
      {"sequence": "TGGTAGAAGAGCATGATCCTGC", "sensor-assay potency score (higher = more potent)": -0.134},
      {"sequence": "TTTATAGTCAAAAATTGTGGTA", "sensor-assay potency score (higher = more potent)": -0.623},
      {"sequence": "TATTTTCTGACTGAATCTCAAA", "sensor-assay potency score (higher = more potent)": -1.16}
    ]},
    {"molecular_target": "GLA", "experiment": "pooled miR-30 sensor sort-seq; sequence = guide strand", "details": "shRNA", "values": [
      {"sequence": "TTTTATTTCCAACATCTGCATA", "sensor-assay potency score (higher = more potent)": -1.26},
      {"sequence": "TTAACCTTGAAGTCCATTCATA", "sensor-assay potency score (higher = more potent)": -0.885},
      {"sequence": "AACTGTCACAGTAACAACCATC", "sensor-assay potency score (higher = more potent)": -1.1},
      {"sequence": "TTATGTGACTTCTTAACCTTGA", "sensor-assay potency score (higher = more potent)": 0.747},
      {"sequence": "ATACTCTTTATACTTTTCCAGG", "sensor-assay potency score (higher = more potent)": -1.52},
      {"sequence": "TTTATTTCCAACATCTGCATAA", "sensor-assay potency score (higher = more potent)": -0.987}
    ]}
  ]
}
